Active and inactive are the calls of the source.

Assay [1] is described as follows: optical density shifts of acrAB sulA E. coli – strain DRC41, OD650, 48 h, E. coli filamentation inducer project, primary screen (AID 1152).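 Also: E. coli MC1000 strain DRC41 lacking acrAB efflux pump and sulA.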 To be noted: higher = more signal, called active from +8 up or from −8 down.
Assay [2] in a line: probe aLefty1 binding on compound microarray – biochemical, small-molecule microarray, 635/667 nm fluorescence, primary screen (AID 1153).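 Also: score merges spot fluorescence with signal-to-noise ratio from the scanned slide images.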 To be noted: higher = more signal.
Assay [3] is described as follows: plasmodial surface anion channel blockers, osmotic lysis – cell-based, P. falciparum Indochina, OD700, 1 h, primary screen (AID 1154). To be noted: P. falciparum Indochina infected RBC osmotic lysis, higher = more signal, called active from +8 up or from −8 down.
The nature of assay [4]: plasmodial surface anion channel blockers, osmotic lysis – cell-based, P. falciparum Indochina, OD700, 2 h, primary screen (AID 1155).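 Also: lysis reports solute entry through the parasite surface anion channel PSAC.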 To be noted: P. falciparum Indochina infected erythrocytes, higher = more signal, called active from +8 up or from −8 down.
Assay [5] is described as follows: changes in parasitized red cell lysis, either direction – P. falciparum Indochina, OD700, 3 h, PSAC antagonist project, primary screen (AID 1156). The settings on record: P. falciparum-infected erythrocytes, osmotic lysis, higher = more signal, called active from +8 up or from −8 down.
The nature of assay [6]: plasmodial surface anion channel blockers, osmotic lysis – cell-based, P. falciparum Indochina, OD700, 18 h, primary screen (AID 1157). To be noted: P. falciparum Indochina infected erythrocytes, osmotic lysis OD700, 18 h; higher = more signal, called active from +8 up or from −8 down.
Assay [7] in a line: S6 kinase pathway phospho-S6 level changes – cell-based, A549, cytoblot, luminescence, serum-stimulated, primary screen (AID 1158).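 Also: serum-stimulated A549 lung adenocarcinoma cells; signal is phosphorylated S6 detected by cytoblot immunostaining with HRP secondary.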 To be noted: 5 h, higher = more signal.
Assay [8] has as its target NADPH oxidase 2 (Homo sapiens) (UniProt P04839). Description: compounds shifting NOX2 Amplex Red fluorescence – cell-based, HEK293-NOX2, PMA-stimulated, NOX inhibitor project, primary screen (AID 1159). Also: test concentration not given here. The settings on record: 45 min, higher = more signal, called active from +8 up or from −8 down.
In assay [9] the target is NADPH oxidase 4 (Homo sapiens) (UniProt Q9NPH5). Description: compounds shifting NOX4 Amplex Red fluorescence – cell-based, HEK293-NOX4, tetracycline-induced, NOX inhibitor project, primary screen (AID 1160). The settings on record: HEK293-NOX4, Amplex Red H2O2 fluorescence, 45 min; higher = more signal, called active from +8 up or from −8 down.
Assay [10] addresses NADPH oxidase 5 (Homo sapiens) (UniProt Q96PH1). Description: compounds shifting NOX5 Amplex Red fluorescence – cell-based, HEK293-NOX5, NOX inhibitor project, primary screen (AID 1161). To be noted: HEK293-NOX5, ionomycin, 45 min, higher = more signal.
The nature of assay [11]: compound effects on lung adenocarcinoma cell viability – A549, calcein-AM fluorescence, 48 h, basal, profiling panel (AID 1162). Also: test concentration not given here. To be noted: higher = more signal.
Assay [12] can be described thus: compound effects on differentiated 3T3-L1 adipocyte viability – cell-based, 3T3-L1 adipocytes, calcein-AM fluorescence, 48 h, basal, profiling panel (AID 1163). Also: test concentration not given here. The settings on record: 3T3-L1 adipocytes viability, higher = more signal.
Assay [13] is described as follows: compound effects on hepatocellular carcinoma cell viability – HepG2, calcein-AM fluorescence, 48 h, basal, profiling panel (AID 1164). Also: test concentration not given here. The settings on record: higher = more signal.
Assay [14] can be described thus: compound effects on multiple myeloma cell viability – MM1S, calcein-AM fluorescence, 48 h, basal, profiling panel (AID 1165).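 Also: viability of MM1S multiple myeloma cells under basal unstimulated conditions; test concentration not given here.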 To be noted: higher = more signal.
The nature of assay [15]: calcein-AM signal in unstimulated myeloma cells – cell-based, calcein-AM fluorescence, 48 h, PK04 Diversity Set, profiling panel (AID 1166).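 Also: cells grown under basal conditions without added stimulus; test concentration not given here.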 The settings on record: RPMI8226 myeloma viability, higher = more signal.
Assay [16] is described as follows: JC-1 mitochondrial signal, unstimulated HepG2 cells – cell-based, JC-1 fluorescence, 24 h, 100 nL compound, profiling panel (AID 1167). Also: test concentration not given here. The settings on record: HepG2 mitochondrial potential, higher = more signal.
Assay [17] is described as follows: JC-1 mitochondrial signal, unstimulated adipocytes – cell-based, JC-1 fluorescence, 3T3-L1 adipocytes, 24 h, 100 nL compound, profiling panel (AID 1168). Also: test concentration not given here. To be noted: JC-1 mitochondrial fluorescence, higher = more signal, called active from +8 up or from −8 down.
A short description of assay [18]: JC-1 mitochondrial signal, unstimulated myeloma cells – cell-based, JC-1 fluorescence, RPMI8226, 24 h, 100 nL compound, profiling panel (AID 1169). Also: test concentration not given here. To be noted: JC-1 mitochondrial potential fluorescence, higher = more signal.
Assay [19] in a line: JC-1 mitochondrial signal, unstimulated MM1S myeloma – cell-based, JC-1 fluorescence, 24 h, 100 nL compound, profiling panel (AID 1170). Also: test concentration not given here. The settings on record: MM1S mitochondrial potential, higher = more signal.
Assay [20] can be described thus: resazurin metabolic signal in A549 cells – cell-based, resazurin fluorescence, 24 h, PK04 Diversity Set, profiling panel (AID 1171). Also: test concentration not given here. The settings on record: A549 viability, higher = more signal, called active from +8 up or from −8 down. In general terms: Resazurin is reduced to fluorescent resorufin, in cell work by metabolically active cells.

Chain of NADPH oxidase 5 (Homo sapiens) (Q96PH1 whole entry, looked up): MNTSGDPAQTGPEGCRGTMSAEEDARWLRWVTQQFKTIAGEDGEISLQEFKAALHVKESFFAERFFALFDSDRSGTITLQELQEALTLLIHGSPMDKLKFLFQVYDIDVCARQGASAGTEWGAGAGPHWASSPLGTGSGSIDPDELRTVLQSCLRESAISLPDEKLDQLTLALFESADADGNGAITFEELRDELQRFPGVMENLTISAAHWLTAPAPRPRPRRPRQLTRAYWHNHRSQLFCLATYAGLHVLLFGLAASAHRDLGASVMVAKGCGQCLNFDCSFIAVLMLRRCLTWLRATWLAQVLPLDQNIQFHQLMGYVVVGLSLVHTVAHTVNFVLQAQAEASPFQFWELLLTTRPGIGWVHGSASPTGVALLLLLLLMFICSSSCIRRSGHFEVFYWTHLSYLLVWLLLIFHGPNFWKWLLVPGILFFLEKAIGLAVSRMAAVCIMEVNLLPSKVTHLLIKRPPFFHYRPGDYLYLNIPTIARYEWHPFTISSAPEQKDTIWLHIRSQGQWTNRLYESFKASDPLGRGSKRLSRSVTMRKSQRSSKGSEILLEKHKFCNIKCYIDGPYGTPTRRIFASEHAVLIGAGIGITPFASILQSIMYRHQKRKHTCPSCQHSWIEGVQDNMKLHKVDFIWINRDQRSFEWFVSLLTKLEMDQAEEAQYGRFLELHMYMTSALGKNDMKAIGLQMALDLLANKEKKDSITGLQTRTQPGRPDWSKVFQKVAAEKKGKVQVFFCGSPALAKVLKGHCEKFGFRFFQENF
Chain of NADPH oxidase 2 (Homo sapiens) (P04839 whole entry, looked up): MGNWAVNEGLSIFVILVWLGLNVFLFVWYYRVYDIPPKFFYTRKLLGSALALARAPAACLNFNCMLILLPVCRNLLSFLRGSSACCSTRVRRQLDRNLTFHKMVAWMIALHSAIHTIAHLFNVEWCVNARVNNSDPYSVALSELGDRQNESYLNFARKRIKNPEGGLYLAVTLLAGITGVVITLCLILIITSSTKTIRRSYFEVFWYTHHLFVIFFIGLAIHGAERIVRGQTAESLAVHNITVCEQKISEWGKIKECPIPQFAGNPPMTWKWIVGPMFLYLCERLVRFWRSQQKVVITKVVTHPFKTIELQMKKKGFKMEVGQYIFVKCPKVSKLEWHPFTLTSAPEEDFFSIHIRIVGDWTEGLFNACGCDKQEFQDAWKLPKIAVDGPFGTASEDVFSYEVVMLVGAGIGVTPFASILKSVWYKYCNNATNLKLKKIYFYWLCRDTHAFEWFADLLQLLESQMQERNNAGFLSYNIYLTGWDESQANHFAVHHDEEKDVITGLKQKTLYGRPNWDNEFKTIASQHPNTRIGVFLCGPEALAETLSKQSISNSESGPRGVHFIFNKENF
Chain of NADPH oxidase 4 (Homo sapiens) (Q9NPH5 whole entry, looked up): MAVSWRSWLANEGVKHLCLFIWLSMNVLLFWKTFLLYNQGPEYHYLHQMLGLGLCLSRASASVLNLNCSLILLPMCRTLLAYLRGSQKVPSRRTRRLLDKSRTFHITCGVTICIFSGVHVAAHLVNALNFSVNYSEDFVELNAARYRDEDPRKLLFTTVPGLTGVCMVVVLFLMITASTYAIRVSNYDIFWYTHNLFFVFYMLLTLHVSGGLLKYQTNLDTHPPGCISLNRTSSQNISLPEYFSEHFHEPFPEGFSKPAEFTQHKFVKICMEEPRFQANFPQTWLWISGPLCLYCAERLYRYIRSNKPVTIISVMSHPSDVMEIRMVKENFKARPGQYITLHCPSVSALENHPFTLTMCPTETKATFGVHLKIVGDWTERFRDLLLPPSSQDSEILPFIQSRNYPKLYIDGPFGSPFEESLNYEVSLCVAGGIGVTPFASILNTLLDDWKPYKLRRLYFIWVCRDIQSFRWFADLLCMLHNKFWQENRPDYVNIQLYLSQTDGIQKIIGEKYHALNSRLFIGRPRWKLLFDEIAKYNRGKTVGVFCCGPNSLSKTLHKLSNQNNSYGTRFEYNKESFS

Consider `C#CCCCON=C1C[C@@H](O)[C@@H](O)[C@@H]2[C@@H]3C(=O)N(CCC(=O)OCC)C(=O)[C@@H]3CC[C@@H]12`, for which the z-score is 0.425 (inactive) in [1]; 16.5 (active) in assay [3]; 1.47 (inactive) in assay [4]; 0.146 (inactive) in [5]; 0.404 (inactive) in [6]; 0.194 in assay [7]. The z-score was -9.69 (active) in [8]; 0.556 (inactive) in [9]; 0.618 in [10]; -0.284 in [11]; -0.533 in assay [12]; -0.675 in assay [13]. Besides, the z-score in assay [14] is 0.17; in assay [15], -0.608; in assay [16], -1.18; in [17] it was -1.66 (inactive); in assay [18], 0.213; in assay [19] it was -0.123. Also, the z-score in assay [20] was -0.0981 (inactive). The composite z-score in assay [2] came to 0.309.

For `COCCOC(=O)N1C(=O)[C@@]2(c3cc(C#CCNC(N)=O)ccc31)[C@H](c1ccc(O)cc1)N1[C@H](c3ccccc3)[C@H](c3ccccc3)OC(=O)[C@H]1[C@@H]2C(=O)N1CCCCCCC1`, the z-score is 0.455 (inactive) in assay [1]; 1.04 (inactive) in assay [3]; 0.656 (inactive) in assay [4]; -0.0303 (inactive) in assay [5]; 0.411 (inactive) in assay [6]; 0.0352 in [7]. In addition, the z-score was 1.49 (inactive) in [8]; -1.04 (inactive) in [9]; 1.48 in assay [10]; -0.55 in assay [11]; 0.012 in assay [12]; -0.49 in assay [13]. Further, the z-score in assay [14] is -0.441; in assay [15], 0.0294; in [16], -1.85; in [17] it was -0.731 (inactive); in [18], 0.399; in assay [19], 0.298. In addition, in assay [20], the z-score was 0.215 (inactive). Besides, the composite z-score in assay [2] is -0.0779.

Take `C#CCCCON=C1C[C@@H](O)[C@@H](O)[C@@H]2[C@@H]3C(=O)N(c4cccc(Oc5ccccc5)c4)C(=O)[C@@H]3CC[C@@H]12`: the z-score in assay [1] is -0.164 (inactive); in assay [3] it was 2.87 (inactive); in assay [4], 1.29 (inactive); in assay [5], 1.24 (inactive); in [6] it was 0.354 (inactive); in assay [7], -0.512. Besides, the z-score in assay [8] is -2.13 (inactive); in [9], -0.598 (inactive); in assay [10] it was -0.786; in assay [11], -0.559; in assay [12], 0.43; in assay [13], -1.57. Besides, the z-score in assay [14] was -0.399; in assay [15] it was -0.2; in assay [16], 0.106; in assay [17] it was 0.126 (inactive); in assay [18], -0.56; in assay [19], 0.835. The z-score in [20] is -0.248 (inactive). Further, the composite z-score in assay [2] is -0.0929.

For the compound `C=CCC(OC(C)=O)[C@@H]1[C@@H](N(Cc2cc3ccccc3o2)C(=O)Cc2ccc(F)cc2)c2cc(OCCCO)ccc2N1C(=O)Cc1ccc(OC)cc1` (stereo not given in full), the z-score in assay [1] was -0.778 (inactive); in assay [3], 1.05 (inactive); in assay [4], 0.172 (inactive); in [5] it was -0.67 (inactive); in [6], -0.133 (inactive); in assay [7], -0.597. In addition, the z-score in assay [8] is 0.2 (inactive); in assay [9], 0.727 (inactive); in assay [10], -0.743; in assay [11] it was -0.382; in assay [12], 0.569; in assay [13], 0.585. Further, the z-score is -0.0962 in assay [14]; 0.228 in assay [15]; 1.16 in assay [16]; -0.0927 (inactive) in assay [17]; 0.774 in assay [18]; -0.208 in assay [19]. Also, the z-score in assay [20] is 0.331 (inactive). For the same compound, the composite z-score in [2] was -0.06.

As for `COc1ccc(-c2ccc3c(n2)CCCN3CC(O)CN2CCCc3nc(C)c(C)cc32)cc1` (stereo not given), the z-score in assay [1] was 0.125 (inactive); in [3], 5.76 (inactive); in assay [4], 0.894 (inactive); in [5] it was 0.661 (inactive); in assay [6], 0.0758 (inactive); in [7], -0.0509. Besides, the z-score in assay [8] was 1.05 (inactive); in [9], -0.305 (inactive); in assay [10], -1.35; in [11], -0.389; in [12], -0.943; in assay [13], 0.151. The z-score was 0.676 in [14]; -0.158 in [15]; 1.58 in assay [16]; -0.205 (inactive) in assay [17]; -0.108 in assay [18]; -0.975 in [19]. Moreover, the z-score in [20] is -0.542 (inactive). This compound also yielded a composite z-score in assay [2] of 0.864.

These data come from PubChem BioAssay.
